Screening results deposited in PubChem by Sanford-Burnham Center for Chemical Genomics.
CD11b adhes enh – enhancers of human CD11b/CD18 binding to fibrinogen; AID 1499; activation, % at 10 µM; hit rate 0.07% among 93,000; K562 CD11b/CD18 adhesion to fibrinogen, ATPlite luminescence; P05107+P11215;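 active = 10 µM primary screen giving 50% or more activity, confirmed by 40% or more on retest at that dose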
CYP2C9 inhib – human CYP2C9 inhibition; P11712; CYP2C9 Supersomes, luciferin-H conversion, luminescence; inhibition, % at 5 µM; hit rate 20% among 96,000; AID 777;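 active = blocking of liver enzyme CYP2C9 beyond about 50% at 5 µM, limit read from the data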
CYP2C9 activ – increases human cytochrome P450 2C9 activity. AID 1024. P11712. hit rate 1.4% among 96,000. recombinant CYP2C9, luciferin-H conversion, luminescence; hits give high values; factor 1 = untreated enzyme, 0 = blocked. activation factor at 5 µM;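 active = activation factor of 2 or more for CYP2C9 at a 5 µM dose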;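 note: 0 = sulfaphenazole-blocked wells and 1 = vehicle-only wells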
CYP2C19 activ – cytochrome P450 2C19 (human) activation | P33261 | activation factor at 5 µM | recombinant CYP2C19, luciferin-H EGE luminescence; hits give high values; 0 = fully inhibited enzyme, 1 = untreated enzyme | 96,000 tested, under 10 active;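 active = activation factor of at least 2 at 5 µM in the primary screen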;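 note: 0 = wells with 2.5 mM tranylcypromine and 1 = vehicle-only wells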
CYP2C19 inh – blocks human cytochrome P450 2C19. P33261. inhibition, % at 5 µM. hit rate 21% among 96,000. CYP2C19 Supersomes, luciferin-H EGE luminescence, 30 min;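 active = CYP2C19 inhibition above a set limit at 5 µM in the primary screen, cut at about 50% in these data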;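 note: plate controls were negative control wells for no effect and 2.5 mM tranylcypromine positive control for full effect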
CD11b adhes inh – blocks human CD11b/CD18 adhesion to fibrinogen | hit rate 0.54% among 93,000 | P05107+P11215 | K562 CD11b/CD18 adhesion to fibrinogen, ATPlite luminescence; Mn2+ added to activate the integrin | inhibition, % at 10 µM;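 active = primary inhibition of 50% or more at 10 µM, then 40% or more on retest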
Active calls of the source: *; . = no result shown. A selection: hits, their analogues and other compounds. The true share with any hit is near 28%.

SMILES	CD11b adhes enh	CYP2C9 inhib	CYP2C9 activ	CYP2C19 activ	CYP2C19 inh	CD11b adhes inh
COc1ccc2[nH]c(C)c(CN3CCCCC3)c(=O)c2c1	-1	-12	1.1	1.1	-12	-1
O=C(Cn1ncc2c(=O)oc3ccccc3c21)NC1CC1	3	11	0.9	1	4	-16
Cc1ccc(-c2noc(CCC(=O)NCCCN3CCN(c4ccc(F)cc4)CC3)n2)cc1	1	70*	0.3	0.4	57*	7
c1ccc(C(CN2CCOCC2)c2ccccc2)cc1	-1	15	0.8	0.4	58*	-9
O=C(O)CCC(=O)Nc1ccc2c(c1)oc1ccccc12	-4	-5	1	1.1	-8	-17
C=CCn1c(SCC(=O)Nc2ncc(Cc3cc(Cl)ccc3Cl)s2)nnc1-c1ccncc1	7	17	0.8	0.4	56*	-9
O=C(OCc1nnc(-c2ccccc2)o1)c1ccc2ccccc2n1	5	21	0.8	0.7	33	-30
Cc1cc(N2CCC(C)CC2)n2ncc(-c3ccccc3)c2n1	-1	70*	0.3	0.6	37	37
Cc1noc(/C=C/N(C)C)c1S(=O)(=O)N1CCCC(C(=O)NC2CCCCC2)C1 (configuration not stated)	1	44	0.6	0.9	10	4
CC1CCc2c(sc(NC(=O)CSc3nc4c(c(C(F)(F)F)n3)CCc3ccccc3-4)c2C(N)=O)C1 (configuration not stated)	-4	.	.	.	.	0
O=C(Cn1c(=O)sc2ccccc21)NCc1ccccn1	0	-58	1.6	0.7	33	-1
COc1ccc(S(=O)(=O)N(C)CC(=O)NCc2cccnc2)cc1C	1	-84	1.8	0.2	80*	-22
CCc1ccc(N2CSC3=C(C#N)C(c4cccs4)CC(=O)N3C2)cc1 (configuration not stated)	2	30	0.7	0.9	7	-14
Cc1ccc(N(CN2C(=O)C3CC=CCC3C2=O)C(=O)c2ccco2)cc1Cl (configuration not stated)	0	61*	0.4	0.5	45	-11
Cc1ccc(S(=O)(=O)NCC(=O)N2CCCCC2)cc1	-2	9	0.9	0.8	22	-4
O=C(CN1CCN(S(=O)(=O)c2ccc(Br)cc2)CC1)Nc1ccc2c(c1)OCCO2	7	35	0.7	0.2	78*	-4
N#CCCn1nc(-c2ccccc2)cc1-n1c(C(F)(F)F)nc2ccccc21	0	96*	0	0.1	87*	11
COc1ccccc1NC(=O)Oc1ccc(C(C)=O)cc1	.	-17	1.2	0.8	17	.
CCNS(=O)(=O)c1ccc(S(=O)(=O)N(Cc2ccccn2)C2CCCCC2)cc1	-2	-31	1.3	0.8	22	3
CC1CCCCN1C(=O)Nc1cccc(Cl)c1 (configuration not stated)	4	17	0.8	0.3	70*	-11
Cc1nn(-c2ccccc2)c(Cl)c1C1C(C#N)=C(N)Oc2n[nH]c(C)c21 (configuration not stated)	3	78*	0.2	0.2	83*	0
COC(=O)c1c(NC(=O)c2ccccc2)sc(C(=O)c2ccccc2)c1C	6	30	0.7	0.9	13	18
CN1CCCCCC1=NC1=C(C#N)CCCC1	1	-6	1.1	0.8	17	-9
COc1cc(CNC2CCCCCC2)cc(OC)c1O	-6	-4	1	1	-3	-1
O=C(Nc1nc(-c2ccccc2)cs1)c1ccc(Br)o1	.	37	0.6	0.8	24	.
SMILES	CD11b adhes enh	CYP2C9 inhib	CYP2C9 activ	CYP2C19 activ	CYP2C19 inh	CD11b adhes inh
Cc1ccccc1S(=O)(=O)Cc1ccc(C(=O)NC(C)c2ccc3c(c2)OCCO3)o1 (configuration not stated)	2	98*	0	0	99*	2
COc1ccc(Cn2c(SCc3ccc(C)cc3)nc3cc(OC)c(OC)cc3c2=N)cc1Cl	-2	69*	0.3	1	-4	56
COCC(C)n1c(C)cc(C(=O)COc2ccc(S(=O)(=O)N3CCOCC3)cc2Cl)c1C (configuration not stated)	0	58*	0.4	0.5	51*	24
N#Cc1ccc(/C=N/NC(=O)c2cc(-c3cccs3)nc3ccccc23)cc1	18	.	.	.	.	15
CC(C)C1NC(=S)N(Cc2ccccc2)C1=O (configuration not stated)	.	14	0.9	0.4	58*	.
CC[n+]1c(/C=C2\C=C(C)CC(C)(C)C2)sc2ccccc21	-6	11	0.9	0.9	5	73*
CCOC(=O)N1CCN(CC(=O)Nc2c(C(=O)OC)[nH]c3ccc(Cl)cc23)CC1	-4	27	0.7	0.7	26	55
CCOC(=O)CC1C(=O)NCCN1C(=O)Nc1ccccc1 (configuration not stated)	5	6	0.9	0.7	26	-28
COc1ccc(C(=O)NC(C)c2nnc(SCc3ccc(Cl)c(Cl)c3)n2C)cc1 (configuration not stated)	-3	11	0.9	1	1	-1
COc1ccc(N(CC(=O)NCCSc2ccccn2)S(C)(=O)=O)cc1Cl	-3	60*	0.4	0.5	55*	-13
CCc1ccccc1NC(=O)CCc1nc(-c2ccc(C)cc2)no1	.	-6	1.1	1.2	-16	.
COc1ccc(NC(=S)NC(NC(=O)c2cccc3ccccc23)C(Cl)(Cl)Cl)c([N+](=O)[O-])c1 (configuration not stated)	17	83*	0.2	0.8	19	-39
CCCCN(Cc1ccccc1)C(=O)C1CCCN(S(=O)(=O)c2cnc[nH]2)C1 (configuration not stated)	0	36	0.6	0.4	63*	0
COc1ccc(C)cc1S(=O)(=O)Nc1ccccc1	-3	38	0.6	0.8	24	-6
C=CCn1c(SCCC#N)nnc1-c1ccncc1	-1	9	0.9	0.4	55*	-16
Nc1nnc(COc2cccc(C(F)(F)F)c2)s1	1	0	1	0.4	64*	2
CNC(=O)CC(C(=O)O)c1ccc(OC(C)C)cc1 (configuration not stated)	2	16	0.8	1	4	-32
C=CCn1c(N)c(C(=O)Nc2ccccc2OC)sc1=S	-6	85*	0.2	0.2	78*	-5
N#C/C(=C\c1cn[nH]c1-c1ccccc1)C(=O)NC1CCCCCC1	.	-98	2*	1	-3	.
CCOC(=O)CSc1nc2ccccc2c(=O)[nH]1	-2	2	1	1.1	-10	2
CCOc1ccc(S(=O)(=O)N(C)CCO)cc1-c1nc2c(C(C)(C)C)nn(C)c2c(=O)[nH]1	-5	67*	0.3	0.4	64*	0
Cn1c2c(c(=O)n(C)c1=O)C(C(F)(F)F)(C(F)(F)F)N=C(c1ccc(Cl)cc1)N2	.	89*	0.1	0.9	14	.
C=CCn1c(SCc2c(C)noc2C)nc2sc(C)c(C)c2c1=O	-3	56*	0.4	0.8	20	-1
